CHT allo act: allosterically activates the human high affinity choline transporter. CHT-expressing cells, membrane potential dye, choline EC20; stronger effect = higher value; LV-AA mutant CHT in HEK293 cells. B-score at 10 µM. hit rate 0.49% among 310,000. AID 488977;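 active means initial fluorescence not abnormally high and integrated response B-score, plate-corrected, over 3 SD above library mean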
Target sequence (Q9GZV3 whole entry, looked up): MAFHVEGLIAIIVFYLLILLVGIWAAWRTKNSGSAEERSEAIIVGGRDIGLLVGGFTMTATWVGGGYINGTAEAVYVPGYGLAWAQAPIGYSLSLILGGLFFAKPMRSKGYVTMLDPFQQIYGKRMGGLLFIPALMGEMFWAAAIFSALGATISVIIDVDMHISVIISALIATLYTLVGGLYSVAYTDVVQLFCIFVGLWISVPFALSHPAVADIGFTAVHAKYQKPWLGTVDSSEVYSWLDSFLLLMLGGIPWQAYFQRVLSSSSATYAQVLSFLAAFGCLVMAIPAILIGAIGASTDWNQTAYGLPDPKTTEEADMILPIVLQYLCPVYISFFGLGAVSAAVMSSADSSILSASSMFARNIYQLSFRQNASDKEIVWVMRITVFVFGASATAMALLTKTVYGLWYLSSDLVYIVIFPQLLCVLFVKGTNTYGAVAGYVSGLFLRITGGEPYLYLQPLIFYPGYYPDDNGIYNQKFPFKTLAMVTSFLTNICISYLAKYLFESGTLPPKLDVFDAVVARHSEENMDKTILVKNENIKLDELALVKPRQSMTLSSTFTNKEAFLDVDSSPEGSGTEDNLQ
CHT block: inhibitors of human choline transporter CHT; Q9GZV3; CHT-expressing cells, membrane potential dye, choline response; stronger effect = lower value; B-score at 10 µM; hit rate 0.86% among 310,000;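 active means B-score over 3 SD under the library average, and starting fluorescence ratio not unusually high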;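 further: choline stimulus applied at its EC90 after an EC20 pre-addition; B-score computed on integrated fluorescence ratio after choline addition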
TMEM16A act: activates or potentiates the mouse TMEM16A chloride channel; AID 623877; Q8BHY3; hit rate 0.3% among 340,000; B-score at 10 µM; HEK293 TMEM16A/YFP-H148Q/I152L, iodide quench fluorescence; stronger effect = lower value;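 active means fluorescence-ratio B-score plate-corrected deviation score at least 3 library SD below zero, with starting fluorescence score within 5 deviations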;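 further: channel opened by trigger with iodide after compound preincubation; score built on the fluorescence ratio of max minus min over baseline; more negative score means more quench and so TMEM16A activation or potentiation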
ANO1 block: inhibitors of mouse TMEM16A calcium-activated chloride channel; Q8BHY3; HEK293 TMEM16A/YFP iodide influx fluorescence, ionomycin; normalized B-score (activity score, 25-100; higher = stronger inhibition) at 10 µM; hit rate 1.2% among 310,000;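 active means ratio plate-corrected score three or more library SD toward inhibition, starting fluorescence score within five deviations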;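 further: score derived from kinetic fluorescence span divided by baseline fluorescence per well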
CHT block conf: confirmation of human choline transporter CHT inhibitors. shares compounds with CHT block. CHT-expressing cells, choline membrane potential dye; LV-to-AA substituted CHT, HEK293 cells. CHT activity remaining % of control (stronger effect = lower value), % at 10 µM. hit rate 70% among 2,400. AID 493221;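 active means choline transporter activity left, mean of duplicates at 10 µM, below buffer-only control mean minus 3 SD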;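 further: depolarization triggered by choline at its EC90 following an EC20 pre-addition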
HEK293 MPD ctr: activity in parental HEK293 cells lacking CHT; shares compounds with CHT block; membrane potential dye, choline response; active = decrease or increase beyond buffer ±3SD; membrane potential ratio readout (active if shifted either direction beyond buffer ±3SD; no single direction) at 10 µM; hit rate 4% among 2,400;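 further: parental cells lack the transporter so any hit is non-specific; ratio is peak minus trough fluorescence over baseline after EC90 choline challenge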
Numbers stand for hits; i = inactive; nt = not tested or not shown. Compounds with a hit are over-represented: about 2.4% of the library has one in this group of screens.

SMILES	CHT allo act	CHT block	TMEM16A act	ANO1 block	CHT block conf	HEK293 MPD ctr
O=C(NCCN1CCOCC1)c1cc([N+](=O)[O-])cc([N+](=O)[O-])c1	i	i	i	i	nt	nt
CC(=O)Nc1ccc(SCC(=O)c2cc(C)n(-c3ccccc3F)c2C)cc1	i	i	i	i	nt	nt
CC(=O)Nc1ccc(S(=O)(=O)N2c3ccccc3C(C)=CC2(C)C)cc1	i	i	i	i	nt	nt
COCc1nnc(NS(=O)(=O)c2ccc(Cl)cc2)s1	nt	nt	i	nt	nt	nt
O=C(Nc1ccc(Br)cc1Cl)Nn1cnnc1	i	-5	i	i	65.2%	i
COc1cc(OC)c2ccc(=O)oc2c1C(CC(=O)N1CCOCC1)c1ccc2c(c1)OCO2 (configuration not stated)	i	i	i	i	nt	nt
Cc1c(N=Cc2cc(Br)cc(Br)c2O)cccc1C(=O)O	i	-5.67	i	i	56.5%	i
O=c1c(C=NCCN2CCNCC2)c(-c2ccccc2)[nH]n1-c1ccc([N+](=O)[O-])cc1	i	i	nt	i	nt	nt
CN(Cc1ccc(Cl)cc1)C(=O)COC(=O)CSc1ccc([N+](=O)[O-])cc1	nt	nt	i	nt	nt	nt
COc1cc(OC)cc(-c2c(-c3cccs3)c3cc(-c4ccc(OC)c(OC)c4)ccc3n2C)c1	nt	nt	i	nt	nt	nt
C=CCSc1nc2ccccc2n1Cc1nnc(-c2cccs2)o1	i	-6.17	i	i	59.5%	i
O=[N+]([O-])c1ccc(COc2cccc(CNc3ccc(F)cc3)c2)cc1	i	i	i	i	nt	nt
Cc1nn(Cc2ccccc2Cl)c(C)c1NC(=O)c1noc2c1CCCCC2	i	-5.7	i	i	41%	i
Cn1c(CCNS(=O)(=O)c2ccccc2)nnc1SCc1cccnc1	i	i	i	i	nt	nt
Cc1ccccc1NS(=O)(=O)c1ccc(N2CCCC2=O)cc1	i	-5	i	i	i	i
CCCC(c1nnnn1CCC(C)C)N1CCC(C(N)=O)CC1 (configuration not stated)	i	i	nt	i	nt	nt
Cc1ccc(OCC(=O)Nc2ccccc2-c2ccccc2)cc1	i	i	i	i	nt	nt
C=CCNS(=O)(=O)c1ccc(N2C(=O)c3ccccc3C2=O)cc1	i	-6.48	i	i	63.2%	i
COc1cc(NC(=O)CSc2ncnc3sc4c(c23)CCC(C)C4)c(C(=O)O)cc1OC (configuration not stated)	i	-6.3	i	i	70%	i
CCC1Sc2ccccc2N(CC(=O)NC2CC2)C1=O (configuration not stated)	i	i	i	i	nt	nt
O=C(CCCC1=NS(=O)(=O)c2ccccc2N1)N1CCN(c2ccc(Cl)cc2)CC1	i	i	i	i	nt	nt
CCC[C@@H]1C[C@@]1(CCC)[C@@H](NP(=O)(c1ccccc1)c1ccccc1)c1ccc(C(=O)OC)cc1	i	i	nt	i	nt	nt
CC1=C(C(=O)N2CCCC(CCC(=O)NCc3ccccc3F)C2)OCCO1 (configuration not stated)	i	-6.1	i	i	i	i
CCN1CCN(C(=O)c2ccc3nc(-c4ccccc4)c(-c4ccccc4)nc3c2)CC1	i	-7	i	i	22%	i
COc1cc(C2c3[nH]c4ccccc4c3CC3COC(=O)N32)cc(OC)c1O (configuration not stated)	nt	nt	i	nt	nt	nt
SMILES	CHT allo act	CHT block	TMEM16A act	ANO1 block	CHT block conf	HEK293 MPD ctr
O=C(COc1ccccc1/C=C1\SC(=O)NC1=O)Nc1ccccc1	i	-5.72	i	i	51.5%	i
Cc1ccccc1OCCn1c(C)nc2ccccc21	i	-5.18	i	i	i	i
O=C1CNC(=S)N1CCc1ccc(Cl)cc1	i	i	i	i	nt	nt
COc1ccc(/C=C\C(=O)NCC(=O)N/N=C/c2ccc(O)cc2O)cc1	i	-5.5	i	i	i	i
COC(=O)CSc1[nH]c2ccc(F)cc2c1[N+](=O)[O-]	i	-7.21	i	i	15.0%	i
CCOC(=O)c1cccc(NC(=O)CSc2nnc(C)n2Cc2ccccc2)c1	i	-6.9	i	i	66%	i
O=C(Nc1nc(-c2cc(Cl)sc2Cl)cs1)c1cccs1	i	i	i	i	nt	nt
CC1(C)C(C=C(Cl)Cl)C1C(=O)Nc1ccc(S(=O)(=O)Nc2ncccn2)cc1 (configuration not stated)	i	-5.1	i	i	33%	i
COc1ccc(Cc2noc(CN(C)CC(O)c3ccccc3)n2)cc1OC (configuration not stated)	i	-5.66	i	i	i	i
Cc1cc(C)c(C#N)c(SCS(=O)Cc2ccccc2)n1 (configuration not stated)	i	-5.9	i	i	i	i
COc1ccccc1C(CNC(=O)c1cccc(NS(=O)(=O)c2ccc(C)c(F)c2)c1)N1CCCC1 (configuration not stated)	i	-5.55	i	i	14.8%	i
CCOC(=O)C1=CC[C@@H](c2ccco2)N(S(=O)(=O)c2ccc(C)cc2)[C@H]1C(=O)OCC	nt	nt	i	nt	nt	nt
CCc1c(C2(O)CCCCC2)[nH]c2cc(C(F)(F)F)ccc12	i	-5.7	i	100	53%	i
Cc1ccc(-c2nn(C)c(=O)c3ccccc23)cc1CNS(C)(=O)=O	i	i	i	i	nt	nt
CC(NC(=O)NC1CCCCC1)c1ccc2c(c1)OCO2 (configuration not stated)	i	-6.71	i	i	66.1%	i
COc1ccccc1NS(=O)(=O)c1ccc(C)c(C(=O)NC2CCN(Cc3ccccc3)CC2)c1	nt	nt	i	nt	nt	nt
COc1ccc(-n2ccnc2SCC(=O)NO)cc1	i	-5.3	i	i	i	i
Cc1nc2c(-c3ccccc3)c(C)nn2c(C)c1CC(=O)O	i	i	i	i	nt	nt
COc1ccc2nc(NC(=O)C3CCN(C(=O)c4ccc(F)cc4)CC3)sc2c1	i	i	i	i	nt	nt
COc1cccc(S(=O)(=O)Nc2cccnc2)c1	i	i	i	i	nt	nt
C#CCOC(=O)Nc1cccn(Cc2c(Cl)cccc2Cl)c1=O	i	-5.05	i	i	i	i
CCn1c(=O)cc(SCC(=O)NCc2ccc(C)o2)c2ccccc21	i	-5.08	i	i	i	i
CCOC(CNC(=O)c1ccc(CNC(=O)c2ccc(OC)c(OC)c2)cc1)OCC	i	i	i	i	nt	nt
CCCCCc1cc(=O)oc2c(C(CCN3CCCCC3)c3ccc4c(c3)OCO4)c(OC)cc(OC)c12 (configuration not stated)	i	i	i	i	nt	nt
COc1ccc(C(C(=O)NC2CCCC2)N(C(=O)c2ccco2)c2ccc3c(c2)OCO3)cc1OC (configuration not stated)	i	i	i	i	nt	nt
Cc1ccc(Nc2cc(C)nc3ncnn23)c(Cl)c1	i	-5.61	i	i	i	i
S=C(Nc1ccc(Cc2ccncc2)cc1)Nc1cccc(Cl)c1	i	-6.6	i	i	i	i
N#CC1=C(SCC(=O)NC2CC2)NC(=O)C(C#N)C12CCCCC2 (configuration not stated)	i	i	i	i	nt	nt
Cc1cc(C)n(-c2nc(NCC(C)O)c3c4c(sc3n2)COC(C)(C)C4)n1 (configuration not stated)	i	i	i	i	nt	nt
O=C(NCc1cccs1)c1ccccc1F	i	i	i	i	nt	nt
